CYP2C19 inhib: blockers of cytochrome P450 2C19 activity – biochemical, luminescence, ADME assay, primary screen. P33261. CYP2C19 Supersomes, luciferin-H EGE luminescence, 30 min. inhibition, % at 5 µM. 21% of 96,000 active;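 active means CYP2C19 inhibition above a set limit at 5 µM in the primary screen, cut at about 50% in these data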;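 further: plate controls were negative control wells for no effect and 2.5 mM tranylcypromine positive control for full effect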
Target sequence (P33261 whole entry, looked up): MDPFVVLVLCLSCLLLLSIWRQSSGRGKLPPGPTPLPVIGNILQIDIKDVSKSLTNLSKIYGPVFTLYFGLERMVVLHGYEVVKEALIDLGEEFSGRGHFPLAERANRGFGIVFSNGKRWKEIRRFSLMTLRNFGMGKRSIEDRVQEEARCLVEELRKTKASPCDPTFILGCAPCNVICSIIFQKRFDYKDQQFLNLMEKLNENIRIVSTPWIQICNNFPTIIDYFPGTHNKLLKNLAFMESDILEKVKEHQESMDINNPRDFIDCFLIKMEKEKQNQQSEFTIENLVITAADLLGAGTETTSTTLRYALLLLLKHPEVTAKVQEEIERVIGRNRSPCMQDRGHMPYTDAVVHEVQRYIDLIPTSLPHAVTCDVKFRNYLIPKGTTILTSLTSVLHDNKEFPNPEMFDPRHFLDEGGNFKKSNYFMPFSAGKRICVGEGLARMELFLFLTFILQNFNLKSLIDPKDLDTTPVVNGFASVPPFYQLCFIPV
sEH inhibitor: soluble epoxide hydrolase inhibitors, primary screen, biochemical, human sEH. Bifunctional epoxide hydrolase 2 (Homo sapiens), P34913. recombinant human sEH enzymatic activity assay. inhibition, % at 2 µM. 0.34% of 91,000 active. AID 707, 2007; in the data active means inhibition above about 80%
CYP2C19 activ: human CYP2C19 activators, primary screen, biochemical, luminescence; 96,000 tested, under 10 active; AID 1025, 2008; activation factor at 5 µM; recombinant CYP2C19, luciferin-H EGE luminescence; stronger effect = higher value; 0 = fully inhibited enzyme, 1 = untreated enzyme; Cytochrome P450 2C19 (Homo sapiens), P33261;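 active means activation factor of at least 2 at 5 µM in the primary screen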;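 further: 0 = wells with 2.5 mM tranylcypromine and 1 = vehicle-only wells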
CYP2C9 activ: human CYP2C9 activators, primary screen, biochemical, luminescence; recombinant CYP2C9, luciferin-H conversion; stronger effect = higher value; factor 1 = untreated enzyme, 0 = blocked; activation factor at 5 µM; 1.4% of 96,000 active;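 active means activation factor of 2 or more for CYP2C9 at a 5 µM dose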;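 further: 0 = sulfaphenazole-blocked wells and 1 = vehicle-only wells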
CYP2C9 inhib: blockers of cytochrome P450 2C9 activity – biochemical, luminescence, ADME assay, primary screen; P11712; CYP2C9 Supersomes, luciferin-H conversion; inhibition, % at 5 µM; 20% of 96,000 active;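 active means blocking of liver enzyme CYP2C9 beyond about 50% at 5 µM, limit read from the data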
sEH act: soluble epoxide hydrolase activators, primary screen, biochemical, human sEH | activation, % at 2 µM | purified human sEH enzymatic activity, activator screen | Bifunctional epoxide hydrolase 2 (Homo sapiens), P34913 | AID 717, 2007 | 0.04% of 91,000 active; in the data active means activation above about 37%
An asterisk follows results filed as active. Most compounds without a hit are left out; they make up all but 27% or so of the library.

For CC(C)N(CCO)C(=O)C(c1ccccc1)c1ccccc1 the results were CYP2C19 inhib 90*, sEH inhibitor -28, CYP2C19 activ 0.1, CYP2C9 activ 0.4, CYP2C9 inhib 59* and sEH act 28.
`COc1ccc(-n2c(SC)nc(O)c(Cc3ccccc3)c2=O)cc1` gave CYP2C19 inhib -13, sEH inhibitor 7, CYP2C19 activ 1.1, CYP2C9 activ 1, CYP2C9 inhib -5 and sEH act -5.
`Cc1ccc(S(=O)(=O)NCCc2ccccc2)cc1` gave CYP2C19 inhib 96*, sEH inhibitor -4, CYP2C19 activ 0, CYP2C9 activ 0.4, CYP2C9 inhib 65* and sEH act 2.
c1ccc(-c2cn3nc4c(nc3n2)CCCC4)cc1 was read as CYP2C19 inhib 81*, sEH inhibitor -7, CYP2C19 activ 0.2, CYP2C9 activ 0.7, CYP2C9 inhib 29 and sEH act 2.
NC(=O)CC(NC(=S)NCc1ccccc1)C(=O)O (centres undefined) was read as CYP2C19 inhib 2, sEH inhibitor -10, CYP2C19 activ 1, CYP2C9 activ 0.9, CYP2C9 inhib 9 and sEH act 12.
COc1cccc(-c2noc(CCC(=O)Nc3cccnc3)n2)c1 was read as CYP2C19 inhib 38, sEH inhibitor 9, CYP2C19 activ 0.6, CYP2C9 activ 0.5, CYP2C9 inhib 50 and sEH act -8.
`O=C(NCCc1csc(-c2cccnc2)n1)c1ccco1` gave CYP2C19 inhib 10, sEH inhibitor -8, CYP2C19 activ 0.9, CYP2C9 activ 0.9, CYP2C9 inhib 13 and sEH act 6.
For Cc1ccc(CNC(=O)COC(=O)c2c(C)noc2C)cc1 the results were CYP2C19 inhib 86*, sEH inhibitor 4, CYP2C19 activ 0.1, CYP2C9 activ 0.9, CYP2C9 inhib 6 and sEH act -4.
For COc1ccc(N(C)C(=O)CCS(=O)(=O)c2cccc3nonc23)c(OC)c1 the results were CYP2C19 inhib 64*, sEH inhibitor -6, CYP2C19 activ 0.4, CYP2C9 activ 0.9, CYP2C9 inhib 9 and sEH act 4.
Screening CSc1nc2ccccc2n1C(=O)NC1CCCCC1 returned CYP2C19 inhib 15, sEH inhibitor 21, CYP2C19 activ 0.8, CYP2C9 activ 0.9, CYP2C9 inhib 10 and sEH act -23.
Screening Cc1ccccc1Nc1nc(Nc2ccccc2C)nc(SC2=NCCS2)n1 returned CYP2C19 inhib 54*, sEH inhibitor 4, CYP2C19 activ 0.5, CYP2C9 activ 0.2, CYP2C9 inhib 77* and sEH act -2.
Screening Cc1ncoc1C(=O)Nc1ccc2c(c1)OCCO2 returned CYP2C19 inhib 35, sEH inhibitor -1, CYP2C19 activ 0.6, CYP2C9 activ 0.8, CYP2C9 inhib 16 and sEH act -2.
O=C(COC(=O)CCS(=O)(=O)c1ccc(Cl)cc1)Nc1ncc(Cl)cc1Cl was read as CYP2C19 inhib 51*, sEH inhibitor 14, CYP2C19 activ 0.5, CYP2C9 activ 0.8, CYP2C9 inhib 16 and sEH act -14.
For CCc1ccc(CNCc2cccnc2)cc1 the results were CYP2C19 inhib 80*, sEH inhibitor 9, CYP2C19 activ 0.2, CYP2C9 activ 0.8, CYP2C9 inhib 22 and sEH act -7.
Screening O=C1NCCCc2nonc21 returned CYP2C19 inhib -16, sEH inhibitor -15, CYP2C19 activ 1.2, CYP2C9 activ 1.1, CYP2C9 inhib -14 and sEH act 14.
Screening CCOC(=O)N1CCC(NC(=O)C2CCN(S(=O)(=O)N3CCC(C)CC3)CC2)CC1 returned CYP2C19 inhib 4, CYP2C19 activ 1, CYP2C9 activ 0.8 and CYP2C9 inhib 21.
`CCN(CC(=O)N1CCN(C)CC1)S(=O)(=O)c1ccc(Cl)cc1` gave CYP2C19 inhib -7, sEH inhibitor -11, CYP2C19 activ 1.1, CYP2C9 activ 0.7, CYP2C9 inhib 31 and sEH act 13.
Cc1ccc(N(CC(=O)Nc2cccc(C)c2)S(=O)(=O)c2cccc3nonc23)cc1 was read as CYP2C19 inhib 55*, sEH inhibitor -1, CYP2C19 activ 0.4, CYP2C9 activ 0.1, CYP2C9 inhib 89* and sEH act 4.
`Fc1ccc(CNc2nc3ccccc3n3cnnc23)cc1` gave CYP2C19 inhib 35, sEH inhibitor -8, CYP2C19 activ 0.6, CYP2C9 activ 1, CYP2C9 inhib 3 and sEH act 7.
`COc1ccccc1OCCNc1nc2c(c(=O)n(C)c(=O)n2C)n1C` gave sEH inhibitor 12 and sEH act -10.
For O=C(NCC(=O)N(CC1CCCO1)C1(C(=O)NC2CCCCC2)CCCCC1)c1ccccc1 (centres undefined) the results were CYP2C19 inhib -2, sEH inhibitor -6, CYP2C19 activ 1, CYP2C9 activ 1, CYP2C9 inhib -2 and sEH act 3.
Screening CC(C)CC(=O)Nc1ccc(Nc2ccccc2)cc1 returned sEH inhibitor -2 and sEH act 1.
Screening O=C(NCC(c1cccnc1)N1CCN(c2ccc(F)cc2)CC1)c1ccc(F)cc1 (centres undefined) returned CYP2C19 inhib 81*, sEH inhibitor 8, CYP2C19 activ 0.2, CYP2C9 activ 0.2, CYP2C9 inhib 77* and sEH act -8.
Screening Cc1ccc(NC(=O)CCN2CCN(C/C=C/c3ccccc3)CC2)cc1C returned CYP2C19 inhib 2, sEH inhibitor -5, CYP2C19 activ 1, CYP2C9 activ 2.2*, CYP2C9 inhib -119 and sEH act 4.
For Cn1c2ccccc2c2c(C(=O)NCC3CCCO3)cn(C3CCCC3)c(=O)c21 (centres undefined) the results were CYP2C19 inhib 30, sEH inhibitor 18, CYP2C19 activ 0.7, CYP2C9 activ 0.6, CYP2C9 inhib 40 and sEH act -16.
Cc1cccc(-c2cc3nc(C)cc(NCCCn4ccnc4)n3n2)c1 was read as CYP2C19 inhib 93*, sEH inhibitor -6, CYP2C19 activ 0.1, CYP2C9 activ 0, CYP2C9 inhib 96* and sEH act 8.
For Cc1nnc(SCC(N)=O)n1CCc1ccccc1 the results were sEH inhibitor -8 and sEH act 8.
Screening O=C(Nc1ccc(N2CCOCC2)c(Cl)c1)c1ccc(Br)o1 returned CYP2C19 inhib 58*, sEH inhibitor 7, CYP2C19 activ 0.4, CYP2C9 activ 0.5, CYP2C9 inhib 51* and sEH act -8.
